Laboratory results from PubChem BioAssay (NCI).
About 79,000 compounds went through this panel and 15% of them were active in at least one assay; those are over-represented in the sample as a whole. The source made the active and inactive calls. Rule as the data show it: active = growth inhibition above about 70%; inactive = the rest.

How the values were obtained:
[1] = NCI Yeast Anticancer Drug Screen. Data for the rad52 strain (AID 147);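 also: 0% = growth of vehicle-treated control cultures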; settings: S. cerevisiae rad52 mutant growth inhibition, hits give high values
Method in brief: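 Growth of repair-deficient yeast cells was compared between compound-treated and vehicle-treated cultures to give percent inhibition.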

[2] = NCI Yeast Anticancer Drug Screen. Data for the wt1 strain (AID 149);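 also: 0% = growth of vehicle-treated wt1 cultures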; settings: S. cerevisiae wt1 strain (SPY 50644) growth inhibition, hits give high values
Method in brief: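 wt1 strain grown with compound or vehicle; inhibition taken from the growth difference.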

[3] = NCI Yeast Anticancer Drug Screen. Data for the rad50EPP+ strain (AID 151);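 also: 0% = growth of vehicle-treated control cultures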; settings: S. cerevisiae rad50 mutant strain, hits give high values
Method in brief: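 Measured: growth inhibition of rad50EPP+ yeast. Reference: vehicle-treated controls. Screen uses strains with defined genetic alterations in DNA damage repair or cell cycle control.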

[4] = NCI Yeast Anticancer Drug Screen. Data for the mgt1 strain (AID 153); settings: S. cerevisiae mgt1 mutant growth inhibition, hits give high values
Method in brief: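 Compounds were applied to mgt1 mutant yeast, and growth was then compared against vehicle-treated control cultures to give percent inhibition.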

[5] = NCI Yeast Anticancer Drug Screen. Data for the rad50 strain (AID 155);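 also: 0% = growth of vehicle-only cultures of the same strain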; settings: S. cerevisiae rad50 strain growth inhibition, hits give high values
Method in brief: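 DNA repair mutant yeast, compound exposure, growth read-out; inhibition is taken relative to vehicle.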

[6] = NCI Yeast Anticancer Drug Screen. Data for the mec2-1 strain (AID 157); settings: S. cerevisiae mec2-1 strain, hits give high values
Method in brief: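 Compounds were applied to mec2-1 yeast cells. Their growth was then compared with that of vehicle-treated cultures to give growth inhibition.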

[7] = NCI Yeast Anticancer Drug Screen. Data for the rad14 strain (AID 159);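 also: 0% = growth of vehicle-treated control cultures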; settings: S. cerevisiae rad14 strain growth inhibition, hits give high values
Method in brief: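 DNA repair-defective yeast, compound-exposed; % growth inhibition derived by comparison with vehicle-treated controls.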

[8] = NCI Yeast Anticancer Drug Screen. Data for the sgs1 mgt1 strain (AID 161);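 also: 0% = growth of cultures given vehicle only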; settings: S. cerevisiae sgs1 mgt1 strain, hits give high values
Method in brief: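 Percent growth inhibition was derived by comparing compound-exposed mutant yeast with vehicle-exposed cultures. The strain carries alterations in DNA damage repair.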

[9] = NCI Yeast Anticancer Drug Screen. Data for the CLN2oe strain (AID 163);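 also: 0% = growth of vehicle-only control cultures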; settings: S. cerevisiae CLN2oe strain, hits give high values
Method in brief: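 Cells of an engineered yeast line with disturbed cell-cycle regulation are treated with compound. Inhibition of growth is then calculated relative to the vehicle-treated reference.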

[10] = NCI Yeast Anticancer Drug Screen. Data for the cln2 rad14 strain (AID 165);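 also: 0% = growth equal to vehicle treated cultures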; settings: S. cerevisiae cln2 rad14 strain, hits give high values
Method in brief: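 Strain: cln2 rad14 yeast, altered in cell cycle control and DNA damage repair. Read-out: growth inhibition vs vehicle.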

[11] = NCI Yeast Anticancer Drug Screen. Data for the bub3 strain (AID 167); settings: S. cerevisiae bub3 mutant strain, hits give high values
Method in brief: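 In this screen, a yeast mutant lacking normal mitotic checkpoint function is challenged with compound. Relative growth versus vehicle gives the inhibition value.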

[12] = NCI Yeast Anticancer Drug Screen. Data for the wt2 strain (AID 169);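 also: 0% = growth of vehicle-treated yeast cultures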; settings: S. cerevisiae wt2 strain growth inhibition, hits give high values
Method in brief: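 Growth of compound-treated yeast is measured and expressed as inhibition relative to vehicle-only controls.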

[13] = NCI Yeast Anticancer Drug Screen. Data for the mlh1 strain (AID 171);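 also: 0% = growth of vehicle-treated control cultures of the same strain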; settings: S. cerevisiae mlh1 strain growth inhibition, hits give high values
Method in brief: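 Test agents were incubated with yeast bearing a defined DNA damage repair or cell cycle control alteration; values are growth inhibition normalised to vehicle-treated cultures.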

[14] = NCI Yeast Anticancer Drug Screen. Data for the sgs1 strain (AID 173);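 also: 0% = growth of vehicle-only control cultures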; settings: S. cerevisiae sgs1 mutant, hits give high values
Method in brief: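 Strain with an altered DNA repair or cell cycle pathway exposed to compound. Growth then measured. Value = inhibition versus vehicle control.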

[15] = NCI Yeast Anticancer Drug Screen. Data for the mlh1 rad18 strain (AID 175); settings: S. cerevisiae mlh1 rad18 strain growth inhibition, hits give high values
Method in brief: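 A repair-deficient yeast strain is exposed to test compound, and growth is scored relative to vehicle-treated controls.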

[16] = NCI Yeast Anticancer Drug Screen. Data for the rad18 strain (AID 177); settings: S. cerevisiae rad18 mutant growth inhibition, hits give high values
Method in brief: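 DNA-repair-defective yeast; compound treatment; growth inhibition scored against vehicle.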

[17] = at 5.0 µM (retest, dose inferred, filed as 0.5)
[18] = at 50.0 µM (retest, dose inferred, filed as 5.0)

Measured: growth inhibition

O=C1c2ccccc2C(=O)c2c(NC3CCCCC3)ccc(Nc3ccc(S(=O)(=O)O)cc3)c21
inactive: [1]; at 1.2 µM -5% | [1]; at 3.7 µM -5% | [1]; at 11.0 µM -5% | [1]; at 33.0 µM 37% | [1]; at 100.0 µM 49% | [2]; at 1.2 µM -1% | [2]; at 3.7 µM -5% | [2]; at 11.0 µM -7% | [2]; at 33.0 µM 10% | [2]; at 100.0 µM 33% | [3]; at 1.2 µM -2% | [3]; at 3.7 µM 5% | [3]; at 11.0 µM 56% | [3]; at 100.0 µM 63% | [4]; at 1.2 µM -2% | [4]; at 3.7 µM -1% | [4]; at 11.0 µM -2% | [4]; at 100.0 µM 68% | [5]; at 1.2 µM 0% | [5]; at 3.7 µM -2% | [5]; [17] 8% | [5]; at 11.0 µM 9% | [5]; at 33.0 µM 27% | [5]; [18] 62% | [5]; at 100.0 µM 44% | [6]; at 1.2 µM 1% | [6]; at 3.7 µM -5% | [6]; [17] -14% | [6]; at 11.0 µM -5% | [6]; at 33.0 µM 14% | [6]; [18] 59% | [6]; at 100.0 µM 48% | [7]; at 1.2 µM 2% | [7]; at 3.7 µM -4% | [7]; at 11.0 µM 2% | [7]; at 33.0 µM 48% | [8]; [17] -13% | [9]; at 1.2 µM -5% | [9]; at 3.7 µM 4% | [9]; at 11.0 µM -5% | [9]; at 33.0 µM 1% | [9]; at 100.0 µM 18% | [10]; [17] -13% | [10]; [18] -4% | [10]; at 50.0 µM 59% | [11]; at 1.2 µM -2% | [11]; at 3.7 µM -4% | [11]; [17] 6% | [11]; at 11.0 µM 5% | [11]; at 33.0 µM 36% | [11]; [18] 46% | [11]; at 100.0 µM 30% | [12]; at 1.2 µM -3% | [12]; at 3.7 µM -4% | [12]; at 11.0 µM 5% | [12]; at 100.0 µM 62% | [13]; at 1.2 µM -2% | [13]; at 3.7 µM -3% | [13]; at 11.0 µM 5% | [13]; at 33.0 µM 50% | [14]; at 1.2 µM -1% | [14]; at 3.7 µM -2% | [14]; at 11.0 µM 23% | [15]; [17] 5% | [16]; at 1.2 µM -2% | [16]; at 3.7 µM -13% | [16]; at 11.0 µM -1% | [16]; at 33.0 µM 40% | [16]; at 100.0 µM 46%
active: [3]; at 33.0 µM 80% | [4]; at 33.0 µM 81% | [5]; at 50.0 µM 79.2% | [6]; at 50.0 µM 77% | [7]; at 100.0 µM 71% | [8]; [18] 85% | [8]; at 50.0 µM 77.2% | [11]; at 50.0 µM 70.3% | [12]; at 33.0 µM 80% | [13]; at 100.0 µM 71% | [14]; at 33.0 µM 79% | [14]; at 100.0 µM 72% | [15]; [18] 72% | [15]; at 50.0 µM 82.9%

COc1cc(/C=C2\CCc3ccccc3C2=O)cc(OC)c1OC
active: [1]; at 100.0 µM 70% | [2]; at 100.0 µM 76% | [4]; at 100.0 µM 73% | [5]; at 100.0 µM 72% | [6]; at 100.0 µM 73% | [9]; at 100.0 µM 74% | [11]; at 33.0 µM 76% | [11]; [18] 86% | [11]; at 50.0 µM 74.3% | [11]; at 100.0 µM 85% | [12]; at 100.0 µM 79% | [13]; at 100.0 µM 75% | [14]; at 100.0 µM 86%
inactive: [1]; at 1.2 µM 3% | [1]; at 3.7 µM -3% | [1]; at 11.0 µM 3% | [1]; at 33.0 µM 18% | [2]; at 1.2 µM 9% | [2]; at 3.7 µM 3% | [2]; at 11.0 µM -2% | [2]; at 33.0 µM 11% | [3]; at 1.2 µM 1% | [3]; at 3.7 µM 2% | [3]; at 11.0 µM 17% | [3]; at 33.0 µM 30% | [3]; at 100.0 µM 40% | [4]; at 1.2 µM -9% | [4]; at 3.7 µM -14% | [4]; at 11.0 µM -45% | [4]; at 33.0 µM 6% | [5]; at 1.2 µM 6% | [5]; at 3.7 µM -3% | [5]; [17] 15% | [5]; at 11.0 µM -17% | [5]; at 33.0 µM 26% | [5]; [18] 6% | [5]; at 50.0 µM 44.1% | [6]; at 1.2 µM -17% | [6]; at 3.7 µM 10% | [6]; [17] -11% | [6]; at 11.0 µM 1% | [6]; at 33.0 µM 22% | [6]; [18] 14% | [6]; at 50.0 µM 25.6% | [7]; at 1.2 µM -10% | [7]; at 3.7 µM -25% | [7]; at 11.0 µM -44% | [7]; at 33.0 µM -28% | [7]; at 100.0 µM 48% | [8]; [17] 5% | [8]; [18] 33% | [8]; at 50.0 µM 56.8% | [9]; at 1.2 µM 13% | [9]; at 3.7 µM -2% | [9]; at 11.0 µM 2% | [9]; at 33.0 µM 15% | [10]; [17] 2% | [10]; [18] 24% | [10]; at 50.0 µM 39.8% | [11]; at 1.2 µM -29% | [11]; at 3.7 µM -13% | [11]; [17] -3% | [11]; at 11.0 µM 32% | [12]; at 1.2 µM 2% | [12]; at 3.7 µM 0% | [12]; at 11.0 µM -10% | [12]; at 33.0 µM 13% | [13]; at 1.2 µM -3% | [13]; at 3.7 µM -7% | [13]; at 11.0 µM -11% | [13]; at 33.0 µM 21% | [14]; at 1.2 µM 16% | [14]; at 3.7 µM 17% | [14]; at 11.0 µM 24% | [14]; at 33.0 µM 61% | [15]; [17] -15% | [15]; [18] 0% | [15]; at 50.0 µM 33.5%

[N-]=[N+]=NC1=C(c2ccccn2)C(=O)c2cccc3cccc1c23
active: [1]; at 100.0 µM 75% | [3]; at 33.0 µM 74% | [3]; at 100.0 µM 93% | [5]; [18] 71% | [5]; at 100.0 µM 71%
inactive: [1]; at 1.2 µM 2% | [1]; at 3.7 µM 4% | [1]; at 11.0 µM 24% | [1]; at 33.0 µM 50% | [2]; at 1.2 µM 2% | [2]; at 3.7 µM 4% | [2]; at 11.0 µM 5% | [2]; at 33.0 µM 14% | [2]; at 100.0 µM 34% | [3]; at 1.2 µM 9% | [3]; at 3.7 µM 16% | [3]; at 11.0 µM 31% | [4]; at 1.2 µM -3% | [4]; at 3.7 µM -1% | [4]; at 11.0 µM 19% | [4]; at 33.0 µM 10% | [4]; at 100.0 µM 41% | [5]; at 1.2 µM 2% | [5]; at 3.7 µM 3% | [5]; [17] 7% | [5]; at 11.0 µM 5% | [5]; at 33.0 µM 53% | [5]; at 50.0 µM 67.2% | [6]; at 1.2 µM 5% | [6]; at 3.7 µM 7%
